The list is not random: actives were taken first. Their share in the collection is about 2.9%.
N-glyco inh: N-linked glycosylation inhibition; reporter increase, % at 12.5 µM; actives 0.23% (n = 360,000); D54 ERlucT glycosylation luciferase reporter, 24 h; percent of 100 nM tunicamycin response;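 active means mean luciferase reporter signal, scaled so untreated is 0 and the glycosylation-blocking control 100, at or above a set limit in every replicate; inconclusive means mean reaches the limit but not every replicate does; inactive means mean below the limit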;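 further: luciferase carries N-glycosylation sites so blocking glycosylation raises the light; 0% = median of neutral control wells and 100% = median of 100 nM tunicamycin wells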
PvdQ acylase: P. aeruginosa PvdQ acylase inhibition; purified PvdQ acylase, fluorescence plate reader; actives 0.063% (n = 340,000); inhibition, % at 10 µM; AID 488965; in the data active means inhibition above about 30%, passing the limit was not always enough; inconclusive means no clear call, values can overlap the other calls;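 further: 0% = vehicle neutral wells and 100% = reference inhibitor wells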
esBAF inh: blocks esBAF chromatin remodeling in mouse ES cells; Bmi1-luciferase knock-in reporter, 24 h; 100% = twice the neutral-well signal; reporter increase, % at 12.5 µM; actives 2% (n = 350,000); in the data active means activation above about 40%; inconclusive means no clear call, values can overlap the other calls;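 further: 0% = median of the plate's neutral control wells and 100% = double that signal; a rise in the Bmi1 reporter signal indicates esBAF inhibition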
Wnt bcat act: activators of Wnt/beta-catenin signaling | Wnt/beta-catenin reporter cell assay, activator, plate reader | activation, % at 9.35 µM | actives 1.2% (n = 300,000) | AID 743398; in the data active means activation above about 30%, passing the limit was not always enough; inconclusive means no clear call, values can overlap the other calls;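 further: 0% = neutral control wells and 100% = positive control wells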
Vif imaging: inhibitors of HIV Vif | AID 602346 | actives 0.35% (n = 340,000) | HEK293T cells, Vif self-association by quenched fluorescence, imaging, 24 h | inhibition, % at 7.49 µM; in the data active means inhibition above about 50%, passing the limit was not always enough; inconclusive means no clear call, values can overlap the other calls; inactive means below about 31%
MITF act: activators of MITF-driven TRPM1 promoter activity in SK-MEL-5 cells. SK-MEL-5 TRPM1-promoter luciferase, 24 h; % of positive control, neutral wells = 0. activation, % at 12.5 µM. actives 0.75% (n = 300,000);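 active means mean activation of at least 80% with every replicate also reaching 80%; inconclusive means mean reaches 80% but some replicate falls short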;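 further: 0% = neutral control wells and 100% = parthenolide positive control wells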
Numbers without * were called inactive; ? = inconclusive; · = no result given.

SMILES	N-glyco inh	PvdQ acylase	esBAF inh	Wnt bcat act	Vif imaging	MITF act
CCCCCC(=O)NNC(=O)Nc1ccccc1	5	-8	·	·	-1	-9
C[C@H](CO)N1C[C@H](C)[C@@H](CN(C)S(=O)(=O)c2ccc(Cl)cc2)Oc2ccc(NC(=O)Cc3cn(C)c4ccccc34)cc2C1=O	·	·	2	·	·	·
COc1cccc(C(=O)Nc2cccc(C(=O)NC3=NN(c4c(Cl)cc(Cl)cc4Cl)C(=O)C3)c2)c1	0	-12	6	32*	0	·
COc1ccc(-c2nnc(-c3cccnc3)o2)cc1	-1	-6	31	36*	5	·
O=C(NN=Cc1ccc2c(c1)OCO2)c1ccccc1	-5	12	8	63*	12	67
O=C(O)C[C@@H]1C[C@H]2c3cc(NC(=O)Cc4ccncc4)ccc3O[C@H]2[C@H](CO)O1	·	·	1	·	·	·
Cc1ccc(S(=O)(=O)CCC(=O)NCCN2C(=O)S/C(=C\c3ccccc3)C2=O)cc1	0	-14	45*	-1	-12	0
C=CCc1ccc(OCC(O)CO)c(OC)c1 (stereo not drawn)	-1	-3	·	-1	1	3
COc1ccc(/C=C/C(=O)c2ccc3c(c2)OCCO3)cc1[N+](=O)[O-]	24	11	-16	·	-24	31
Cc1nn(-c2ccccc2)c(Cl)c1/C=N/NC(=O)OC(C)(C)C	-3	0	·	34*	-9	57
CCn1c(C)nc2cc(C(=O)N/N=C/c3cccc(O)c3O)ccc21	-7	-7	·	41*	6	0
O=C(Nc1cnccn1)c1cccs1	1	7	-4	·	·	-10
COC(=O)c1sc2nc(CSc3nc4ccc(C)cc4[nH]3)[nH]c(=O)c2c1C	1	-5	-4	-3	6	1
Cc1ccc(-c2cc[n+](Cc3ccccc3)cc2)cc1	-2	-10	·	2	1	-13
CCS(=O)(=O)Nc1ccc(C2=NN(C(=S)Nc3ccccc3)C(c3ccco3)C2)cc1 (stereo not drawn)	4	-7	·	·	-5	32
Cn1cccc1C(=O)NCCc1ccc(Cl)cc1	-1	-2	57*	26	5	114*
CC(=O)Nc1ccc(N/C=C/C(=O)c2ccco2)cc1	0	-2	38	·	-7	65
COc1ccc(-c2cc3ccc(OCC(C)=O)cc3oc2=O)cc1OC	2	7	47*	23	-3	92*
Cc1cc(NCc2ccccn2)n2ncc(-c3ccccc3)c2n1	-6	-26	51*	56*	0	·
C[C@H]1CN([C@@H](C)CO)C(=O)Cc2cc(NC(=O)Nc3ccc(C(F)(F)F)cc3)ccc2O[C@H]1CN(C)S(=O)(=O)c1cn(C)cn1	·	·	-1	·	·	·
COCC#Cc1cnc2c(c1)C(=O)N([C@H](C)CO)C[C@H](C)[C@@H](CN(C)Cc1ccc(F)cc1)O2	·	·	-2	·	·	·
COc1ccc2c(c1)c(/C=N/Nc1nc3ccccc3[nH]1)c(C)n2C	-7	-14	·	57*	-4	·
N#Cc1cc2c(nc1SCC(=O)O)CCCC2	·	-4	·	·	·	2
COc1ccc(/C=C\c2nc(=O)c3ccccc3o2)cc1	-12	-9	-1	5	9	2
COc1ccc(OC)c(Cc2nnc(CCC(=O)N3CCCCC3c3nccs3)o2)c1 (stereo not drawn)	0	-1	48*	40*	4	57
SMILES	N-glyco inh	PvdQ acylase	esBAF inh	Wnt bcat act	Vif imaging	MITF act
CNc1ccc(C(=O)c2ccccc2C(=O)O)cc1[N+](=O)[O-]	-3	10	·	-1	7	0
Brc1ccc(-c2noc(C3CCCCC3)n2)cc1	-1	-16	·	56*	0	58
CCCCCCC#Cc1cncc(C(=O)NNC(=O)Nc2cc(Cl)cc(Cl)c2)c1	2	·	·	42*	-3	·
c1ccc2c(-c3csc(-c4ccncc4)n3)c[nH]c2c1	-10	-2	52*	28	0	126*
CCC(=O)N1[C@H](CO)[C@@H]2c3ccccc3N(C(=O)Nc3cccc(Cl)c3)C[C@@H]21	·	·	4	·	·	·
Cn1/c(=N/NC(=O)c2ccccc2Br)sc2ccccc21	1	-7	·	51*	-2	48
COc1ccc(NC(=O)Nc2ccc3c(c2)C(=O)N([C@@H](C)CO)C[C@@H](C)[C@@H](CN(C)C(=O)Nc2cccc4ccccc24)OCCCC[C@H](C)O3)cc1	·	·	0	·	·	·
CN1CCN(S(=O)(=O)c2ccc3ccccc3c2)CC1	2	-5	-5	-2	17	1
COCCN(C(=O)CCC(=O)Nc1nccs1)C(C(=O)NC(C)(C)C)c1ccc(C)cc1 (stereo not drawn)	1	-2	4	-1	84*	10
COc1cccc(-c2ccc3n(c2=O)C[C@@H]2[C@@H](CO)[C@H](C(=O)N(C)C)N(C(=O)C4CC4)[C@H]32)c1	·	·	1	·	·	·
Cc1cccc(NC(=O)c2cccnc2)c1C	1	-12	1	-2	7	7
COc1ccc(CN(C)C[C@H]2OCc3cnnn3CCCC(=O)N([C@@H](C)CO)C[C@H]2C)cc1	·	·	-2	·	·	·
CSc1ccc(-c2nnn(Cc3ccc(C)cc3)n2)cc1	0	-9	·	·	6	94*
O=C(Nc1ncc(Cc2cccc(Cl)c2)s1)C1CCCO1 (stereo not drawn)	3	-6	·	·	2	97*
Cc1ccc2c(C)c(C(=O)N(C)C(C)c3ccncn3)oc2c1C (stereo not drawn)	4	-3	51*	5	-14	8
O=C(Nc1ccccn1)c1ccc(Br)s1	-4	-11	48*	0	2	·
C[C@@H]1CCCCO[C@H](CN(C)C)[C@H](C)CN([C@H](C)CO)C(=O)c2cc(N(C)C)ccc2O1	·	·	-7	·	·	·
CCc1ccccc1NC(=O)c1cccc(NC(=O)/C=C/c2ccco2)c1	4	-9	·	110*	0	2
Cc1ccc(Nc2ncccc2C(=O)O)cc1C	2	-10	49*	6	-6	1
COc1cc2c(cc1OC)C(=O)N1[C@H]3c4cc(Cl)ccc4OC[C@@H]3[C@H](c3ccccc3)[C@]1(C)C(=O)N2	45*	5	-21	-19	-6	-16
O=C(CSc1cccs1)Nc1ccc2ccccc2c1	0	-25	60*	·	-2	·
O=C(/C=C/c1ccc(-c2ccccc2[N+](=O)[O-])o1)c1ccco1	18	-11	·	172*	0	-8
CC(Nc1nc(-c2cccnc2)nc2ccccc12)c1ccccc1 (stereo not drawn)	38*	·	6	-3	6	·
Fc1ccc(OCc2cc(-c3ccccc3)no2)cc1	-1	-1	57*	30	1	100*
O=C(CSc1nccn1Cc1ccco1)Nc1ccc(F)cc1	0	-14	16	-3	-7	17
SMILES	N-glyco inh	PvdQ acylase	esBAF inh	Wnt bcat act	Vif imaging	MITF act
CC1=C(C(=O)N(C)C)CC(CC(=O)NC2CCCC2)C(=O)N1CCC1=CCCCC1 (stereo not drawn)	-2	·	49*	8	·	·
Cc1ccc(NC(=S)N/C(=N/S(=O)(=O)c2ccccc2)c2ccccc2)cc1	0	-10	55*	-3	-6	37
O=C(Nc1scc(-c2ccccc2)c1C(=O)O)c1ccco1	1	-9	27	10	·	13
C=CCn1c(CC(=O)OC)csc1=Nc1ccc(C(C)=O)cc1	0	9	55*	-1	5	52
Cc1ccccc1NC(=O)Cn1cnc2c(oc3nc4c(cc32)CCCC4)c1=O	0	-10	2	0	-12	7
CC(=O)c1cccc(NC(=O)Nc2ccc3c(c2)OCO3)c1	-6	-15	52*	3	-8	119*
